Measured values reported in PubChem BioAssay (NCI).
The panel holds about 79,000 compounds, 15% with a hit somewhere; the sample as a whole holds those more often. Calls of active or inactive are those of the source. Cut-off read from the data, not from the text of the source: active = growth inhibition above about 70%; inactive = the rest.

Legend:
[1] = NCI Yeast Anticancer Drug Screen. Data for the mec2-1 strain (AID 157); details: S. cerevisiae mec2-1 strain, hits give high values
Summary of the method: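 Growth inhibition is read against vehicle-treated controls after compound exposure of the mec2-1 yeast strain, which is defective in DNA damage repair or cell cycle control.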

[2] = NCI Yeast Anticancer Drug Screen. Data for the rad14 strain (AID 159);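 note: 0% = growth of vehicle-treated control cultures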; details: S. cerevisiae rad14 strain growth inhibition, hits give high values
Summary of the method: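 Growth inhibition vs vehicle controls; genetically altered yeast strain (DNA damage repair defect) treated with test compounds.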

[3] = NCI Yeast Anticancer Drug Screen. Data for the sgs1 mgt1 strain (AID 161);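 note: 0% = growth of cultures given vehicle only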; details: S. cerevisiae sgs1 mgt1 strain, hits give high values
Summary of the method: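 Growth of a repair-deficient yeast mutant was monitored after compound treatment and expressed as inhibition relative to vehicle-treated cultures.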

[4] = NCI Yeast Anticancer Drug Screen. Data for the cln2 rad14 strain (AID 165);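 note: 0% = growth equal to vehicle treated cultures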; details: S. cerevisiae cln2 rad14 strain, hits give high values
Summary of the method: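 Growth inhibition, relative to vehicle-treated controls, is the read-out. The test organism is a yeast strain with defined genetic alterations, cln2 rad14.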

[5] = NCI Yeast Anticancer Drug Screen. Data for the bub3 strain (AID 167); details: S. cerevisiae bub3 mutant strain, hits give high values
Summary of the method: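 Readout: yeast growth inhibition, expressed relative to vehicle-only wells. The test organism is a mutant strain from a panel with lesions in DNA repair or checkpoint genes.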

[6] = NCI Yeast Anticancer Drug Screen. Data for the wt2 strain (AID 169);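 note: 0% = growth of vehicle-treated yeast cultures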; details: S. cerevisiae wt2 strain growth inhibition, hits give high values
Summary of the method: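 Compound exposure of yeast; growth compared with vehicle controls; inhibition reported.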

[7] = NCI Yeast Anticancer Drug Screen. Data for the mlh1 strain (AID 171);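 note: 0% = growth of vehicle-treated control cultures of the same strain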; details: S. cerevisiae mlh1 strain growth inhibition, hits give high values
Summary of the method: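 Compounds are applied to a genetically altered yeast strain, and its growth is compared with that of vehicle-treated cultures to give percent inhibition.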

[8] = NCI Yeast Anticancer Drug Screen. Data for the sgs1 strain (AID 173);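 note: 0% = growth of vehicle-only control cultures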; details: S. cerevisiae sgs1 mutant, hits give high values
Summary of the method: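 Compounds applied to genetically altered yeast; growth compared with vehicle-treated cultures to give % inhibition.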

[9] = NCI Yeast Anticancer Drug Screen. Data for the mlh1 rad18 strain (AID 175); details: S. cerevisiae mlh1 rad18 strain growth inhibition, hits give high values
Summary of the method: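 Cells of a genetically altered yeast strain, deficient in DNA damage repair, were treated with compound. Their growth was then compared with that of vehicle-treated cultures to give inhibition.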

[10] = NCI Yeast Anticancer Drug Screen. Data for the rad18 strain (AID 177); details: S. cerevisiae rad18 mutant growth inhibition, hits give high values
Summary of the method: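 Compounds are applied to a repair-deficient yeast strain, and growth is compared with that of vehicle-treated cultures to give percent inhibition.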

[11] = NCI Yeast Anticancer Drug Screen. Data for the rad52 strain (AID 147);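 note: 0% = growth of vehicle-treated control cultures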; details: S. cerevisiae rad52 mutant growth inhibition, hits give high values
Summary of the method: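 DNA repair-defective yeast; compound exposure; growth scored against vehicle controls.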

[12] = NCI Yeast Anticancer Drug Screen. Data for the wt1 strain (AID 149);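 note: 0% = growth of vehicle-treated wt1 cultures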; details: S. cerevisiae wt1 strain (SPY 50644) growth inhibition, hits give high values
Summary of the method: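 Growth inhibition read against vehicle controls after compound exposure of the wt1 yeast strain.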

[13] = NCI Yeast Anticancer Drug Screen. Data for the rad50EPP+ strain (AID 151);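 note: 0% = growth of vehicle-treated control cultures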; details: S. cerevisiae rad50 mutant strain, hits give high values
Summary of the method: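 rad50EPP+ yeast treated with test compounds. Readout: growth vs vehicle control.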

[14] = NCI Yeast Anticancer Drug Screen. Data for the mgt1 strain (AID 153); details: S. cerevisiae mgt1 mutant growth inhibition, hits give high values
Summary of the method: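 Growth inhibition relative to vehicle controls was scored for the mgt1 yeast strain after compound exposure.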

[15] = NCI Yeast Anticancer Drug Screen. Data for the rad50 strain (AID 155);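 note: 0% = growth of vehicle-only cultures of the same strain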; details: S. cerevisiae rad50 strain growth inhibition, hits give high values
Summary of the method: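 Readout: growth inhibition relative to vehicle-treated cultures. Compound exposure was carried out in a genetically defined yeast strain deficient in DNA damage repair.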

[16] = NCI Yeast Anticancer Drug Screen. Data for the CLN2oe strain (AID 163);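 note: 0% = growth of vehicle-only control cultures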; details: S. cerevisiae CLN2oe strain, hits give high values
Summary of the method: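 Compound-treated yeast; growth vs vehicle ctrl = % inhibition. Genetically altered strain (cell-cycle control).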

[17] = at 5.0 µM (retest, dose inferred, filed as 0.5)
[18] = at 50.0 µM (retest, dose inferred, filed as 5.0)

Measured: growth inhibition

CCCCOC(=O)Nc1ccc(C)c(NC(=O)OCCCC)c1
active: [1]; at 50.0 µM 94.3% | [3]; [18] 82% | [3]; at 50.0 µM 88.6% | [4]; [18] 79% | [4]; at 50.0 µM 91.9% | [5]; [18] 72% | [5]; at 50.0 µM 94.5% | [8]; at 100.0 µM 72% | [9]; [18] 84% | [9]; at 50.0 µM 94.5%
inactive: [1]; [17] -2% | [1]; at 11.0 µM -6% | [1]; at 33.0 µM 7% | [1]; [18] 69% | [1]; at 100.0 µM 22% | [2]; at 1.2 µM -3% | [2]; at 3.7 µM -3% | [2]; at 11.0 µM 2% | [2]; at 33.0 µM 11% | [2]; at 100.0 µM 15% | [3]; [17] 1% | [4]; [17] -4% | [5]; at 1.2 µM -8% | [5]; at 3.7 µM -9% | [5]; [17] -2% | [5]; at 11.0 µM -8% | [5]; at 33.0 µM 3% | [5]; at 100.0 µM 8% | [6]; at 1.2 µM -4% | [6]; at 3.7 µM -4% | [6]; at 11.0 µM 6% | [6]; at 33.0 µM 52% | [6]; at 100.0 µM 29% | [7]; at 1.2 µM -8% | [7]; at 3.7 µM -6% | [7]; at 11.0 µM 1% | [7]; at 33.0 µM 17% | [7]; at 100.0 µM 36% | [8]; at 1.2 µM -4% | [8]; at 3.7 µM -5% | [8]; at 11.0 µM 8% | [8]; at 33.0 µM 47% | [9]; [17] -1% | [10]; at 1.2 µM -5% | [10]; at 3.7 µM -8% | [10]; at 11.0 µM 12% | [10]; at 33.0 µM 31% | [10]; at 100.0 µM 50%

CS(=O)(=O)SCc1ccc([N+](=O)[O-])cc1
active: [11]; at 11.0 µM 90% | [11]; at 33.0 µM 99% | [11]; at 100.0 µM 97% | [12]; at 33.0 µM 99% | [12]; at 100.0 µM 98% | [13]; at 11.0 µM 97% | [13]; at 33.0 µM 99% | [13]; at 100.0 µM 97% | [14]; at 33.0 µM 99% | [14]; at 100.0 µM 98% | [15]; at 11.0 µM 97% | [15]; at 33.0 µM 99% | [15]; [18] 93% | [15]; at 50.0 µM 97.9% | [15]; at 100.0 µM 97% | [1]; at 11.0 µM 85% | [1]; at 33.0 µM 99% | [1]; [18] 96% | [1]; at 50.0 µM 98% | [1]; at 100.0 µM 97% | [2]; at 33.0 µM 99% | [2]; at 100.0 µM 97% | [3]; [18] 95% | [3]; at 50.0 µM 98.1% | [16]; at 33.0 µM 98% | [16]; at 100.0 µM 97% | [4]; [18] 94% | [4]; at 50.0 µM 96.5% | [5]; at 11.0 µM 97% | [5]; at 33.0 µM 99% | [5]; [18] 94% | [5]; at 50.0 µM 98.8% | [5]; at 100.0 µM 96% | [7]; at 11.0 µM 70% | [7]; at 33.0 µM 99% | [7]; at 100.0 µM 97% | [8]; at 11.0 µM 97% | [8]; at 33.0 µM 99% | [8]; at 100.0 µM 97% | [9]; [18] 93% | [9]; at 50.0 µM 98% | [10]; at 11.0 µM 90% | [10]; at 33.0 µM 99% | [10]; at 100.0 µM 97%
inactive: [11]; at 1.2 µM 7% | [11]; at 3.7 µM 30% | [12]; at 1.2 µM -5% | [12]; at 3.7 µM 1% | [12]; at 11.0 µM 38% | [13]; at 1.2 µM 8% | [13]; at 3.7 µM 57% | [14]; at 1.2 µM -2% | [14]; at 3.7 µM -4% | [14]; at 11.0 µM 61% | [15]; at 1.2 µM 1% | [15]; at 3.7 µM 41% | [15]; [17] 20% | [1]; at 1.2 µM 3% | [1]; at 3.7 µM 4% | [1]; [17] -25% | [2]; at 1.2 µM 5% | [2]; at 3.7 µM 18% | [2]; at 11.0 µM 69% | [3]; [17] -11% | [16]; at 1.2 µM -2% | [16]; at 3.7 µM 7% | [16]; at 11.0 µM 57% | [4]; [17] -35% | [5]; at 1.2 µM 6% | [5]; at 3.7 µM 40% | [5]; [17] 51% | [7]; at 1.2 µM 6% | [7]; at 3.7 µM 14% | [8]; at 1.2 µM -3% | [8]; at 3.7 µM 39% | [9]; [17] -31% | [10]; at 1.2 µM 7% | [10]; at 3.7 µM 29%
